In PubChem BioAssay (Tox21):
A number with no mark means an inactive call. Records with an inconclusive call do not appear. Calls of active or inactive are those of the source. Unless noted, calls come from the whole dose curve; as a rule, active = well fitted curve in the direction sought with a large enough effect in the repeat runs; inconclusive = weak or mixed curves; inactive = no such curve, though single readings can be large; an effect the other way counts as inactive or inconclusive.

target: Estrogen receptor (Homo sapiens) (UniProt P03372); experiment: qHTS assay to identify small molecule antagonists of the estrogen receptor alpha (ER-alpha) signaling pathway using the BG1 cell line in the presence of 0.1 nM 17-beta-estradiol (AID 1259244); settings: VM7Luc4E2 (BG1) ERE-luciferase, antagonist mode, 0.1 nM E2, 22 h; series mostly up to 92.4 µM; activity change, negative = inhibition: at the top concentration; note: nearly all actives have a fitted effect of over 50% in size
Outline: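 After 5 days in hormone-depleted medium (charcoal-stripped serum, no phenol red), VM7Luc4E2 cells were seeded, incubated 24 h, then co-treated with compound and 0.1 nM (final) estradiol for 22 h before luminescence detection.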
% is set by controls: 0 for no effect and ±100 for the full control effect.

Estrogen receptor (Homo sapiens), sequence (P03372 whole entry, looked up): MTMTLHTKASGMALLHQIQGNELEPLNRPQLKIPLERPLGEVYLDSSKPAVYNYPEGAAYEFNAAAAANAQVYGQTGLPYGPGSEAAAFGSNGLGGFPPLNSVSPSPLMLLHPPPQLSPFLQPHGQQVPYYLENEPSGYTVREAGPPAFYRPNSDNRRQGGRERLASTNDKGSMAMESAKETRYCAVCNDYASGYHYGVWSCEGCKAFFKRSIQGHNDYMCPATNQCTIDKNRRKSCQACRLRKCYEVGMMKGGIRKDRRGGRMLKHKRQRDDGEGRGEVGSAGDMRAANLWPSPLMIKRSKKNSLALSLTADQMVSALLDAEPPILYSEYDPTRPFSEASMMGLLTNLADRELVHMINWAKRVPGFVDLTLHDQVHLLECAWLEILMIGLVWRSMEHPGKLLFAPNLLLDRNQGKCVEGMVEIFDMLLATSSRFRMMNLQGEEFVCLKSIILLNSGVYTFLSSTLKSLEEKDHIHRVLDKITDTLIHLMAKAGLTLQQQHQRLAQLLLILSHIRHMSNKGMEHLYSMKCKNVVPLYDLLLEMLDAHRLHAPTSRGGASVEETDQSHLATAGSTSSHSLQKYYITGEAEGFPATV

Structure (SMILES) | activity change, negative = inhibition
SCCc1cnccn1 | -0.38%
CC(C)c1ccc(C(=O)N=C(N)N)cc1S(C)(=O)=O | -5.69% [at 42.5 µM]
OCC(CO)n1cnc(-c2ccc(F)cc2)c1-c1ccnc(Oc2ccccc2)n1 | -23%
O=C(O)CCS | 21.6%
CCN(CC)CC(=O)Nc1c(C)cccc1C(=O)OC | -17.5% [at 42.5 µM]
CC(C)N=C=NC(C)C | 1.25%
[Cl][Nd]([Cl])[Cl] | 0.139%
CC(=O)NNC(C)=O | 8.35%
CC(C)(C)S | -9.05%
CCOC(=O)N1CCC(Nc2ccc(Cl)cc2N)CC1 | -26.6% [at 42.5 µM]

tested on: not listed separately; experiment: qHTS assay to identify small molecule phospholipidosis (PLD) inducers (AID 1259344; active = well fitted curve in the direction sought with a large enough effect; an effect the other way counts as inactive or inconclusive); settings: HepG2 phospholipidosis, LipidTOX Red imaging, 24 h; series mostly up to 38.3 µM; PLD induction: at the top concentration
Outline: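 HepG2 cells on collagen I, attached 4 h at 37 C, were co-treated with compound and LipidTOX Red dye for 24 h at 37 C, then fixed with paraformaldehyde plus Hoechst 33342 and imaged by high-content microscopy for phospholipid accumulation.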

Structure (SMILES) | PLD induction | Potency
Cc1cccc(C)c1NC(=O)c1cc(S(N)(=O)=O)c(Cl)cc1O | 5.81% | 
CC(=O)N[C@@H](Cc1ccc(O)cc1)C(=O)O | 0.0492% | 
CCN(CC)CCOC(=O)C(c1ccccc1)c1ccccc1 | 8.48% | 
CC(=O)OCC1=C(C(=O)O)N2C(=O)[C@@H](NC(=O)CSc3ccncc3)[C@H]2SC1 | 0.604% | 
O=C(O)CN1C(=O)c2cccc3cccc(c23)C1=O | -0.0909% | 
Cc1c[nH]c2ccccc12 | -0.0254% | 
Cc1ccc2nc(N)[nH]c(=O)c2c1Sc1ccncc1 | 2.1% | 
COc1ccc(/C=C/C(=O)c2ccc(OC)cc2OC)cc1 | 0.382% | 
Nc1ccn([C@H]2CS[C@@H](CO)O2)c(=O)n1 |  | inactive
Nc1ccc(S(=O)(=O)NCc2ccccc2)cc1 | -1.08% | 
CCN(CC)C(=O)N1CCN(C)CC1 | 0.208% [at 15.5 µM] | 
CC(=O)OCC(=O)[C@@]1(OC(C)=O)[C@@H](C)C[C@H]2[C@@H]3C[C@H](F)C4=CC(=O)C=C[C@]4(C)[C@@]3(F)[C@@H](O)C[C@@]21C | 0% | 
O=C(O)CCC(=O)OC[C@@H](NC(=O)C(Cl)Cl)[C@H](O)c1ccc([N+](=O)[O-])cc1 | -0.742% | 

tested on: not listed separately; experiment: qHTS assay to identify small molecule HDAC inhibitors (AID 1259364); settings: HCT-116 HDAC-Glo I/II luminescence, 2 h; series mostly up to 92.4 µM; activity change, negative = inhibition: at the top concentration; note: nearly all actives have a fitted effect of over 45% in size; note: potency is the fitted concentration of half-maximal effect; for activity change, negative = inhibition: top concentration of the series differs between compounds
Outline: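 Homogeneous cell-based luminescent assay of endogenous class I/II HDAC activity; HCT-116 cells, 2 h compound exposure, 30 min HDAC-Glo development at RT.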

Structure (SMILES) | Potency | activity change, negative = inhibition
Nc1nc(-c2ccc([N+](=O)[O-])cc2)cs1 | 12.3 µM (active) | 
Cc1cccc(C)c1NC(=O)c1cc(S(N)(=O)=O)c(Cl)cc1O |  | 1.55% [at 42.5 µM]
CCCCCCCCCCCCCOC(=O)CCSCCC(=O)OCCCCCCCCCCCCC |  | 3.35% [at 19 µM]
CCCCCC |  | 3.49%
Cc1ccccc1S(N)(=O)=O |  | -4.46%
CCN(CC)CCOC(=O)C(c1ccccc1)c1ccccc1 |  | 3.21% [at 42.5 µM]
O=S(=O)(O)CO |  | 1.39%
CC(=O)OCC1=C(C(=O)O)N2C(=O)[C@@H](NC(=O)CSc3ccncc3)[C@H]2SC1 |  | 0.945% [at 42.5 µM]
O=C(O)CN1C(=O)c2cccc3cccc(c23)C1=O |  | 0.185% [at 42.5 µM]
COc1ccc(C)cc1 |  | 0.262%
O=C1OC(=O)c2c(Br)c(Br)c(Br)c(Br)c21 |  | -0.0679%
C1CCCCC1 |  | 0.831%
Cc1c[nH]c2ccccc12 |  | 3.55% [at 42.5 µM]
Cc1ccc2nc(N)[nH]c(=O)c2c1Sc1ccncc1 |  | 8.47% [at 42.5 µM]
O=C(O)CCCc1c[nH]c2ccccc12 |  | 4.01%
CCCCCCCC(=O)Oc1c(Br)cc(C#N)cc1Br |  | -12.8%
CC1CCCO1 (stereo not given) |  | 6.04%
[Cl][Nd]([Cl])[Cl] |  | 22.6%
CC1=CC[C@@]23C[C@@H]1C(C)(C)[C@@H]2CC[C@H]3C |  | 2.1%
CCNc1nc(N)nc(Cl)n1 |  | 3.42%
COC(CC(C)CCCC(C)(C)O)OC (stereo not given) |  | 4.43%
Nc1ccn([C@H]2CS[C@@H](CO)O2)c(=O)n1 |  | 1.29%
Nc1ccc(S(=O)(=O)NCc2ccccc2)cc1 |  | 10.4% [at 42.5 µM]
CCN(CC)C(=O)N1CCN(C)CC1 |  | 2.46% [at 42.5 µM]
CC(=O)OCC(=O)[C@@]1(OC(C)=O)[C@@H](C)C[C@H]2[C@@H]3C[C@H](F)C4=CC(=O)C=C[C@]4(C)[C@@]3(F)[C@@H](O)C[C@@]21C |  | 1.04% [at 42.5 µM]
CCCCCCOC(=O)CCCCC |  | -0.762%
CC/C=C\C/C=C\C/C=C\CCCCCCCC(=O)OCC |  | 5.32%
O=C(O)CCC(=O)OC[C@@H](NC(=O)C(Cl)Cl)[C@H](O)c1ccc([N+](=O)[O-])cc1 |  | 1.38% [at 42.5 µM]

tested on: not listed separately; experiment: qHTS assay to identify small molecule HDAC inhibitors - cell viability counter screen (AID 1259365); settings: HCT-116 viability, CellTiter-Glo ATP luminescence, 2 h; series mostly up to 92.4 µM; activity change, negative = cytotoxicity: at the top concentration; note: nearly all actives have a fitted effect of over 50% in size
Outline: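 Cytotoxicity was gauged in wild-type HCT-116 cells after a brief 2hr treatment with DMSO-dissolved compounds at 37C and 5% CO2, using CellTiter-Glo luminescence developed for 30min at room temperature.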

Structure (SMILES) | activity change, negative = cytotoxicity
Nc1nc(-c2ccc([N+](=O)[O-])cc2)cs1 | -1.07%
Cc1cccc(C)c1NC(=O)c1cc(S(N)(=O)=O)c(Cl)cc1O | 3.84% [at 42.5 µM]
CCCCCCCCCCCCCOC(=O)CCSCCC(=O)OCCCCCCCCCCCCC | 6.04% [at 19 µM]
CC(=O)N[C@@H](Cc1ccc(O)cc1)C(=O)O | -8.8% [at 42.5 µM]
CCCCCC | 6.69%
Cc1ccccc1S(N)(=O)=O | -0.301%
CCN(CC)CCOC(=O)C(c1ccccc1)c1ccccc1 | -6.61% [at 42.5 µM]
O=S(=O)(O)CO | 0.366%
CC(=O)OCC1=C(C(=O)O)N2C(=O)[C@@H](NC(=O)CSc3ccncc3)[C@H]2SC1 | -2.98% [at 42.5 µM]
O=C(O)CN1C(=O)c2cccc3cccc(c23)C1=O | -1.03% [at 42.5 µM]
SCCc1cnccn1 | 4.66%
COc1ccc(C)cc1 | 0.44%
CC(C)c1ccc(C(=O)N=C(N)N)cc1S(C)(=O)=O | -0.739% [at 42.5 µM]
O=C1OC(=O)c2c(Br)c(Br)c(Br)c(Br)c21 | 4.86%
OCC(CO)n1cnc(-c2ccc(F)cc2)c1-c1ccnc(Oc2ccccc2)n1 | -5.27%
C1CCCCC1 | 1.32%
Cc1c[nH]c2ccccc12 | -0.589% [at 42.5 µM]
O=C(O)CCS | 1.94%
Cc1ccc2nc(N)[nH]c(=O)c2c1Sc1ccncc1 | 3.22% [at 42.5 µM]
O=C(O)CCCc1c[nH]c2ccccc12 | -3.79%

Structure (SMILES) | activity change, negative = cytotoxicity
CCCCCCCC(=O)Oc1c(Br)cc(C#N)cc1Br | -8.1%
CCN(CC)CC(=O)Nc1c(C)cccc1C(=O)OC | 3.61% [at 42.5 µM]
CC(C)N=C=NC(C)C | 1.96%
CC1CCCO1 (stereo not given) | -9.11%
[Cl][Nd]([Cl])[Cl] | -2.69%
CC1=CC[C@@]23C[C@@H]1C(C)(C)[C@@H]2CC[C@H]3C | 0.992%
COc1ccc(/C=C/C(=O)c2ccc(OC)cc2OC)cc1 | -0.191% [at 42.5 µM]
CCNc1nc(N)nc(Cl)n1 | 2.9%
COC(CC(C)CCCC(C)(C)O)OC (stereo not given) | -0.183%
CC(=O)NNC(C)=O | -2.99%
Nc1ccn([C@H]2CS[C@@H](CO)O2)c(=O)n1 | 2.6%
Nc1ccc(S(=O)(=O)NCc2ccccc2)cc1 | 2.02% [at 42.5 µM]
CCN(CC)C(=O)N1CCN(C)CC1 | 1.28% [at 42.5 µM]
CC(C)(C)S | 0.398%
CCOC(=O)N1CCC(Nc2ccc(Cl)cc2N)CC1 | 2.8% [at 42.5 µM]
CC(=O)OCC(=O)[C@@]1(OC(C)=O)[C@@H](C)C[C@H]2[C@@H]3C[C@H](F)C4=CC(=O)C=C[C@]4(C)[C@@]3(F)[C@@H](O)C[C@@]21C | -0.0928% [at 42.5 µM]
CCCCCCOC(=O)CCCCC | -0.396%
CC/C=C\C/C=C\C/C=C\CCCCCCCC(=O)OCC | 3.97%
O=C(O)CCC(=O)OC[C@@H](NC(=O)C(Cl)Cl)[C@H](O)c1ccc([N+](=O)[O-])cc1 | -5.25% [at 42.5 µM]
